Source: PubChem BioAssay AID2417 (National Center for Advancing Translational Sciences (NCATS), 2010)
The whole screen tested about 140,000 compounds, of which about 4,300 (3.1%) were called active. Another 21% or so got no clear call; they are omitted.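 How the source made its calls: active means readout at or below -70, meaning at least 70% loss of cells showing the perinucleolar compartment, a nuclear body marking cancer cells; inconclusive means readout between -30 and a set limit; inactive means the rest.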 For the sample, actives were picked, then their nearest neighbours and some compounds at random.

experiment: High Content Assay for Compounds that inhibit the Assembly of the Perinucleolar Compartment; settings: PC3M PTB-GFP, PNC prevalence imaging, 16 h; at 10 µM; stronger effect = lower value
Description: High Content Assay for Compounds that inhibit the Assembly of the Perinucleolar Compartment NIH Chemical Genomics Center [NCGC] NIH Molecular Libraries Probe Centers Network [MLPCN] MLPCN Grant: MH082371-01A2 Assay Submitter (PI): Sui Huang, Northwestern University, Feinberg School of Medicine, Cell and Molecular Biology, Chicago, Illinois. The perinucleolar compartment (PNC) is a non-membrane-bound nuclear subdomain that is associated with but structurally distinct from the nucleolus. The PNC is a heritable trait, in which the number of PNCs per cell in daughter cells often mimics that of their mother cells. The PNC is heterogeneous in shape, is stable through interphase, disassembles during mitosis, and reassembles in early G1. The PNC is concentrated with newly synthesized RNA polymerase III (pol III) RNAs (MRP RNA, RNAse P H1 RNA, hY RNAs[hY1, 2, 5], Alu RNA, and SRP [7SL] RNA) and RNA binding proteins (nucleolin, PTB, CUG-BP, KSRP, Raver1, Raver2, and Rod). […] Extensive in vitro studies have shown that the PNC is unique to tumor cells and preferentially forms in tumor cells derived from solid tissues. Examination of cancer cell lines from various origins and malignant capacities has shown that PNC prevalence correlates with the malignancy of tumors and has the potential to be developed as a pan-cancer prognostic marker. […] Although the PNC is associated with a DNA locus and a handful of components have been identified, much remains to be investigated regarding the structure and function of the PNC and its mechanistic link to cancer. We have previously shown that PNC prevalence reduction is a valid strategy to identify compounds that can be used to study the structure and function of the PNC. It is necessary, however, to create a screening platform that is able to test a large number of compounds in an automated fashion. Here we report the development and robustness of an automated whole-cell phenotypic image-based screening assay that is capable of identifying such compounds.
PNC High Content Imaging Assay Procedure: 1. Cells at a density of 75-90% confluency in T175 flasks were harvested using 7 ml TrypLE Express cell dissociation reagent. After dissociation (5 minutes room temperature incubation) 10 ml of complete media was added to the TrypLE/cell suspension. The liquid was transferred to a 50 ml Conical tube and cells were pelleted at 1000 RPM for 5 min. Supernatant was removed and cells were resuspended to a final density of 150-200 cells/ul in complete media. 2. Cells were plated in 5 ul volume (750-1000 cells/well) into 1536 well Black uclear Aurora Low Base plates and allowed to recover and adhere at 37 C in a humidified 5% CO2 incubator for 4 hours. 3. After 4 hour incubation, compound libraries (23 nl of […] in columns 5-48) were transferred to the plates in duplicate using a 1536 well pintool. Camptothecin positive control (59 uM final) was added to column 2 and 1:3 dilutions of camptothecin was added to column 3. DMSO negative controls were present in columns 1 and 4. 4. After a 16 hour incubation in the 37 C incubator, cells were fixed by the addition of 4 ul of 6% EM grade paraformaldehyde (containing 0.1% triton X 100) directly to the cells. The plates were incubated at room temperature for 20 minutes. The liquid was removed using a 32 channel Kalypsys aspirator and the fixed cells were washed twice with 5 ul PBS followed by a final addition of 5 ul PBS containing 1 ug/ml Hoechst 33342. 5. Fixed plates were sealed and sotred at 4C until imaged. 6. Plates were imaged on an InCell 1000 automated microscope using a 20 x objective, a standard FITC filter set, no camera binning, and an exposure time of ~100-150 msec/well. 7. Data analysis. PNC prevalence was determined using the Multitarget analysis module from InCell Workstation software (V3.5 ) and analysis was run on a quad core workstation using the Incell Developer Toolbox (V1.7). […]

Row | Compound | activity change (PNC), negative = inhibition
1 | CC(C)CC(CO)N1CCN(C(=O)c2ccc(Cl)cc2Cl)CCC1=O (centres undefined) | -91.5% (active)
2 | Cc1ccc(NN=C2C(=O)OC(C)(C)OC2=O)c(C)c1 | 57.8% (inactive)
3 | CCCCn1c(SCC(=O)N2CCC(C(=O)OCC)CC2)nc2cc(S(N)(=O)=O)ccc21 | -100% (active)
4 | Cc1cccc(NC(=O)/C=C/c2ccc3c(c2)OCO3)n1 | 46% (inactive)
5 | O=c1c2ccccc2c(-c2ccc(F)cc2)nn1-c1ccc(C(F)(F)F)cc1 | -1% (inactive)
6 | CCC(C)(C)NC(=O)C(c1cccn1C)N(Cc1ccc(C)cc1)C(=O)Cn1nnc2ccccc21 (centres undefined) | 27.9% (inactive)
7 | CCOC(=O)c1cccnc1NC(=O)c1ccncc1 | -1.7% (inactive)
8 | OC(COCC1COc2ccccc2O1)CN1CCN(c2ccc(F)cc2)CC1 (centres undefined) | -2.15% (inactive)
9 | CC(C)NC(=S)N1CCN(C(c2ccccc2)c2ccccc2)CC1 | 12% (inactive)
10 | Cc1cc(C(=O)OCC(=O)Nc2nnc(C(C)C)s2)c2ccccc2n1 | 3.82% (inactive)
11 | CCCOC(=O)c1[nH]c2c(c1C)C(=O)CC(c1cccs1)C2 (centres undefined) | -85.9% (active)
12 | O=C(Cc1ccccc1)NC(=S)Nc1ccc(N2CCCCC2)cc1 | -26.1% (inactive)
13 | NS(=O)(=O)c1ccc(NC(=O)COC(=O)C2(c3ccc(F)cc3)CCCC2)cc1 | 50% (inactive)
14 | Cc1ccc(NC(=O)CC2C(=O)N(Cc3ccccc3)C(=S)N2NC(=O)c2cccc(F)c2)c(C)c1 (centres undefined) | -107% (active)
15 | O=S(=O)(NCCSc1ccccn1)c1ccc(Cl)cc1 | 47.1% (inactive)
16 | O=C(CSc1nc(-c2ccccc2)cs1)Nc1cccc([N+](=O)[O-])c1 | 126% (inactive)
17 | CC(=O)N/C(=C/c1ccc(OC(F)F)cc1)C(=O)O | -25.2% (inactive)
18 | Cc1ccc(-c2csc(SCC(=O)Nc3cc(C)on3)n2)cc1 | 32.6% (inactive)
19 | COc1ccc(Br)cc1CN(C)CC(=O)Nc1cc(Cl)cc(Cl)c1 | 5.92% (inactive)
20 | O=C1OC(c2ccc(Cl)cc2)=N/C1=C\c1cccnc1 | 41.2% (inactive)

Row | Compound | activity change (PNC), negative = inhibition
21 | COc1ccc(NC(=S)NCC2CCN(c3ccc(OC)cc3)C2)cc1 (centres undefined) | -116% (active)
22 | COc1ccc(NC(=O)c2ccccc2[N+](=O)[O-])cc1OC | 40.9% (inactive)
23 | O=C(Cn1c(-c2ccccn2)nc2ccccc21)NCCN1CCOCC1 | 42.9% (inactive)
24 | CCCCOc1ccc(C(=O)NN2CCN(C)CC2)cc1 | 15.4% (inactive)
25 | CN(CC(=O)Nc1ccc(N2CCOCC2)cc1)CC(=O)Nc1ccccc1[N+](=O)[O-] | -100% (active)
26 | CC1CCN(C(=O)c2ccc(S(=O)(=O)Cc3cc(F)ccc3F)c([N+](=O)[O-])c2)CC1 | 25.9% (inactive)
27 | COCCNC(=O)c1ccc(N2CCC3(CC2)OCCO3)c([N+](=O)[O-])c1 | -24.5% (inactive)
28 | COc1ccc(NC(=O)CN(Cc2ccccc2)S(C)(=O)=O)cc1OC | -0.222% (inactive)
29 | CCc1ccc(C(=O)OCC(=O)Nc2cccc(S(=O)(=O)NC3=NCCCCC3)c2)cc1 | 14.5% (inactive)
30 | CC(=O)N/C(=C/c1ccc(Cl)cc1)C(=O)NCCc1c[nH]c2ccccc12 | 19.3% (inactive)
31 | Cc1ccccc1NC(=S)N(CCCN1CCOCC1)Cc1cccs1 | 27.2% (inactive)
32 | Cc1[nH]c2ccccc2c1C(=O)COC(=O)c1c(-c2ccccc2)noc1C | -121% (active)
33 | CC(C)C[C@H](NC(=O)Nc1cccc(C(F)(F)F)c1)C(=O)O | -100% (active)
34 | CCC1=NN(C(=O)Cc2ccc([N+](=O)[O-])cc2)C(O)(c2ccc(Br)cc2)C1 (centres undefined) | 99.6% (inactive)
35 | Cc1ccc(OCc2nnc(NC(=O)OCC(C)C)s2)cc1 | 26.9% (inactive)
36 | O=C(CSc1ccccn1)Nc1nc2c(ccc3ccccc32)s1 | 41.9% (inactive)
37 | Cc1ccc(C)c(NC(=O)CCC(=O)NNC(=O)c2cccs2)c1 | 30.9% (inactive)
38 | C/C(CC(=O)Nc1ccc(Cl)cc1)=N\NC(=O)C(=O)NCCO | -81.9% (active)
39 | CC(OC(=O)CNS(=O)(=O)/C=C/c1ccccc1)C(=O)Nc1ccc(S(=O)(=O)N2CCCC2)cc1 (centres undefined) | 64.4% (inactive)
40 | Cc1cccc2cc(CN(C(=O)c3cccs3)c3ccccc3)c(=O)[nH]c12 | 29.9% (inactive)

Row | Compound | activity change (PNC), negative = inhibition
41 | CCOC(=O)CSc1nnc(NC(=O)c2cccc(S(=O)(=O)N3CCCCC3)c2)s1 | 19.2% (inactive)
42 | COC(=O)c1cnn2c(C(F)(F)F)cc(-c3ccco3)nc12 | 48.3% (inactive)
43 | COc1ccccc1-c1nnc(NC(=O)c2ccc3ncsc3c2)o1 | -121% (active)
44 | O=C(c1ccc(CSc2ccccc2)cc1)N1CCCCCC1 | -13.8% (inactive)
45 | CCCC(=O)C1CCN(Cc2ccccc2)CC1 | -25.7% (inactive)
46 | C/C(=N\NC(=O)c1ccc(NS(=O)(=O)c2cccs2)cc1)c1ccc2ccccc2c1 | 3.73% (inactive)
47 | O=C(Cc1ccccc1)Nc1cccc(C(=O)N/N=C/c2ccco2)c1 | -20.1% (inactive)
48 | COc1cc(/C=N\NC(=O)c2nonc2N)c(OC)cc1Br | 16.4% (inactive)
49 | CC(=O)Nc1cccc(NC(=O)c2c(-c3ccccc3)noc2C)c1 | 19.7% (inactive)
50 | O=C(CN1CCN(C2CCCCC2)CC1)Nc1ccccc1N1CCCCC1 | -8.13% (inactive)
51 | CCOc1ccc(-c2n[nH]c(=S)n2/N=C/c2cc3c(cc2[N+](=O)[O-])OCO3)cc1 | 25.2% (inactive)
52 | Cn1c2ccccc2c(=O)c2c(=O)n(Cc3ccco3)c(COc3ccccc3)nc21 | -87% (active)
53 | C=CCNC(=O)/C=C/c1ccc(C(C)C)cc1 | 29.5% (inactive)
54 | COc1ccc(-c2cc(C(F)(F)F)n3nc(C(=O)N4CCOCC4)c(Cl)c3n2)cc1 | -106% (active)
55 | CCC(C(=O)OCC(=O)Nc1ccc(C(=O)Nc2ccc(OC)cc2)cc1)c1ccccc1 (centres undefined) | 12.6% (inactive)
56 | O=C(Nc1ccc(N2C(=O)c3cccc4cccc(c34)C2=O)cc1)c1ccc(N2CCCCC2)c([N+](=O)[O-])c1 | 12% (inactive)
57 | C=C(C)C1CC=C(C)/C(=N\NC(=O)CNc2ccccc2OC)C1 (centres undefined) | -81.8% (active)
58 | Cc1ccc(/C=N/NC(=O)COc2ccccc2-c2ccccc2)cc1 | -125% (active)
59 | Cc1ccc(S(=O)(=O)N2CCCC2C(=O)OCc2nc3sc(C)c(C)c3c(=O)[nH]2)cc1 (centres undefined) | 7.12% (inactive)
